The values below come from the supplement of paper PMC9492666.

One assay deals with HCC1937. The assay can be described thus: relative cell viability, compound + erastin, vs DMSO (fraction of DMSO control); higher = less growth inhibition. To be noted: 72 h.
The test system of another assay is MDA-MB-231. Described as above. To be noted: 72 h.
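Further: viability read by CCK-8 kit in 96-well plates, part of a combination screen pairing lipid-metabolism-targeting compounds with erastin.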

As for `Cn1nc(C(=O)N(Cc2ccccc2)Cc2ccc(C(=O)O)cc2)c2c1-c1cc(Cl)ccc1OC2` [Nidufexor] + CCOc1ccccc1-n1c(C(C)N2CCN(C(=O)COc3ccc(Cl)cc3)CC2)nc2ccccc2c1=O [erastin], the relative cell viability in the assay with HCC1937 was determined as 0.638; with MDA-MB-231, 0.771.

`Cc1cccc(Nc2cc(Cl)nc(SCC(=O)O)n2)c1C` [Pirinixic Acid] + CCOc1ccccc1-n1c(C(C)N2CCN(C(=O)COc3ccc(Cl)cc3)CC2)nc2ccccc2c1=O [erastin]: the relative cell viability in the assay on HCC1937 came to 0.602; with MDA-MB-231, 0.74.

For `COc1ccc2c(=O)c(-c3ccccc3)coc2c1` [7-Methoxyisoflavone] + CCOc1ccccc1-n1c(C(C)N2CCN(C(=O)COc3ccc(Cl)cc3)CC2)nc2ccccc2c1=O [erastin], the values for the relative cell viability with HCC1937 and in the assay with MDA-MB-231 were 0.443 and 0.68, respectively.

As to `O=C(/C=C/c1ccc(/C=C/C(=O)Nc2ccc(C3=NCCN3)cc2)cc1)Nc1ccc(C2=NCCN2)cc1` + CCOc1ccccc1-n1c(C(C)N2CCN(C(=O)COc3ccc(Cl)cc3)CC2)nc2ccccc2c1=O [erastin], the relative cell viability with HCC1937 turned out to be 0.554; in the assay on MDA-MB-231, 0.346.

Turning to `COC(=O)CN(c1ccc(CN(c2ccc(OCc3ccc(C)cc3)c(C(=O)OC)c2)S(=O)(=O)Cc2ccccc2)cc1)S(C)(=O)=O` + CCOc1ccccc1-n1c(C(C)N2CCN(C(=O)COc3ccc(Cl)cc3)CC2)nc2ccccc2c1=O [erastin], the relative cell viability was found to be 0.624 in the assay on HCC1937 and 0.643 in the assay on MDA-MB-231.

For the compound `NC(N)=NN=Cc1cccc(Cl)c1Cl` [Raphin1] + CCOc1ccccc1-n1c(C(C)N2CCN(C(=O)COc3ccc(Cl)cc3)CC2)nc2ccccc2c1=O [erastin], the relative cell viability amounted to 0.556 with HCC1937 and 0.558 in the assay on MDA-MB-231.
